# Experimental data taken from PubChem BioAssay (NCI).
# This is part of a sample that, as a whole, favours compounds with a hit. Of some 79,000 tested, about 15% had one in any assay. Values without a mark were called inactive. Active and inactive are the calls of the source. Cut-off read from the data, not from the text of the source: active = growth inhibition above about 70%; inactive = the rest.
# Experiments:
# [1] = NCI Yeast Anticancer Drug Screen. Data for the rad50 strain (AID 155);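 note: 0% = growth of vehicle-only cultures of the same strain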; details: S. cerevisiae rad50 strain growth inhibition, stronger effect = higher value
# How it was run: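 Vehicle-treated cultures provide the reference for the growth inhibition reported for compound-exposed, repair-deficient yeast.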
# [2] = NCI Yeast Anticancer Drug Screen. Data for the mec2-1 strain (AID 157); details: S. cerevisiae mec2-1 strain, stronger effect = higher value
# How it was run: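 Cells of the genetically defined mec2-1 yeast strain are incubated with test compound. Inhibition of growth is calculated against vehicle-treated controls.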
# [3] = NCI Yeast Anticancer Drug Screen. Data for the sgs1 mgt1 strain (AID 161);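 note: 0% = growth of cultures given vehicle only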; details: S. cerevisiae sgs1 mgt1 strain, stronger effect = higher value
# How it was run: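 Genetically altered yeast, compound exposure, growth inhibition relative to vehicle.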
# [4] = NCI Yeast Anticancer Drug Screen. Data for the cln2 rad14 strain (AID 165);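 note: 0% = growth equal to vehicle treated cultures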; details: S. cerevisiae cln2 rad14 strain, stronger effect = higher value
# How it was run: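 The screen exposed genetically defined yeast (cln2 rad14) to test compounds and scored growth inhibition relative to vehicle-treated controls.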
# [5] = NCI Yeast Anticancer Drug Screen. Data for the bub3 strain (AID 167); details: S. cerevisiae bub3 mutant strain, stronger effect = higher value
# How it was run: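 Mutant yeast screening strain plus compound; vehicle-treated cultures serve as the 0% inhibition reference.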
# [6] = NCI Yeast Anticancer Drug Screen. Data for the mlh1 rad18 strain (AID 175); details: S. cerevisiae mlh1 rad18 strain growth inhibition, stronger effect = higher value
# How it was run: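 Compound-treated yeast growth, normalised to vehicle controls. Strain bears defined DNA repair mutations.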
# [7] = at 5.0 µM (retest, dose inferred, filed as 0.5)
# [8] = at 50.0 µM (retest, dose inferred, filed as 5.0)
Compound,"growth inhibition [1, 7] [%]","growth inhibition [1, 8]",growth inhibition ([1]; at 50.0 µM),"growth inhibition [2, 7] [%]","growth inhibition [2, 8]",growth inhibition ([2]; at 50.0 µM),"growth inhibition [3, 7] [%]","growth inhibition [3, 8]",growth inhibition ([3]; at 50.0 µM),"growth inhibition [4, 7] [%]","growth inhibition [4, 8]",growth inhibition ([4]; at 50.0 µM),"growth inhibition [5, 7] [%]","growth inhibition [5, 8]",growth inhibition ([5]; at 50.0 µM),"growth inhibition [6, 7] [%]","growth inhibition [6, 8]",growth inhibition ([6]; at 50.0 µM)
CN(C)c1ccc(/C=C(\C#N)c2c(F)cccc2F)cc1,4,-2%,6.05%,3,2%,-10.8%,4,1%,17.9%,3,-3%,41.8%,3,-2%,13.3%,1,-1%,0.45%
O=[N+]([O-])c1ccc2c(c1)OCO2,0,22%,68.2%,1,4%,8%,-2,3%,69.7%,1,0%,6.95%,0,3%,37%,-4,5%,67.7%
COc1ccc2c(C)cc(N/N=C/c3ccc(OC)c4ccccc34)nc2c1,27,98% (active),89.7% (active),51,99% (active),36.8%,66,99% (active),91% (active),0,99% (active),35.5%,9,99% (active),52%,42,98% (active),39.9%
CC(C)(C)c1cc(C(O)(C(F)(F)F)C(F)(F)F)c(S)c(C(O)(C(F)(F)F)C(F)(F)F)c1,8,98% (active),98.8% (active),-6,99% (active),99.3% (active),9,98% (active),98.8% (active),16,98% (active),99% (active),7,97% (active),99% (active),4,95% (active),99% (active)
O=c1c(NO)c([N+](=O)[O-])cnn1-c1ccccc1,25,51%,14.5%,8,18%,2.4%,-7,-2%,29.4%,13,31%,34.4%,-2,28%,-3.6%,-23,-5%,-0.5%
C/C(=N\NC(=S)N(C)CCN(C)C(=S)N/N=C(\C)c1ccccn1)c1ccccn1,-8,99% (active),97.5% (active),-5,99% (active),97.2% (active),-3,99% (active),97.8% (active),4,99% (active),95.8% (active),-10,99% (active),97% (active),20,99% (active),96.7% (active)
CC1=C(C(=O)Nc2ccccc2C)C(c2ccc(Cl)c(Cl)c2)C(C(=O)Nc2ccccc2C)=C(C)N1,5,5%,84% (active),2,2%,76.3% (active),-5,-5%,79.4% (active),8,8%,78.5% (active),-19,-19%,82% (active),8,8%,77.1% (active)
Cn1c(N)c(N=Nc2ccc(S(N)(=O)=O)cc2)c(=O)n(C)c1=O,0,24%,-23.8%,22,-4%,-6.75%,7,10%,-36.8%,27,8%,28.7%,6,9%,-44.8%,5,10%,-9.4%
O=C(O)/C=C/c1ccc([N+](=O)[O-])o1,12,50%,87.4% (active),5,38%,80% (active),9,67%,90% (active),-3,38%,62.4%,4,42%,76% (active),11,81% (active),93.2% (active)
